In the antibiotic and cytotoxicity screens of Wong et al. (2023):
Hit rate of the full screen: of about 39,000 compounds, about 3,300 (8.5%) were called active. Shown is part of a subset that was picked to be rich in actives.

What follows are compounds tested on HepG2 (assay: cytotoxicity call (relative viability < 0.9)). Conditions: 10 µM.

Row | SMILES | cytotoxicity call
1 | C[C@H](CO)N1C[C@H](C)[C@@H](CN(C)Cc2ccc(C(=O)Nc3ccccc3N)cc2)Oc2ccc(NC(=O)Nc3ccccc3)cc2CC1=O | inactive
2 | C[C@@H]1CN([C@H](C)CO)C(=O)c2cc(-c3cncnc3)cnc2O[C@@H]1CN(C)C(=O)Nc1ccc2c(c1)OCO2 | inactive
3 | C[C@@H]1CCCCO[C@@H](CN(C)C(=O)c2ccncc2)[C@H](C)CN([C@H](C)CO)C(=O)c2cc(NS(=O)(=O)c3cn(C)cn3)ccc2O1 | inactive
4 | Cc1cccnc1[C@H](c1ccc(F)cc1)N(C)C(=O)C1CCN(CCOc2ccc(Cl)cc2Cl)CC1 | inactive
5 | C=CCN1C(=O)[C@]2(O[C@H](CCO)[C@@H]([Si](C)(C)c3ccc(OC)cc3)[C@@H]2C)c2cc(N(C=O)c3ccccc3)ccc21 | active
6 | C[C@@H]1CN([C@@H](C)CO)S(=O)(=O)c2ccc(-c3ccncc3)cc2O[C@@H]1CN(C)Cc1ccc(Oc2ccccc2)cc1 | inactive
7 | Cc1ccc(S(=O)(=O)N(C)C[C@H]2Oc3ccc(NS(=O)(=O)c4cccs4)cc3CC(=O)N([C@H](C)CO)C[C@H]2C)cc1 | inactive
8 | CC(OC1OCCN(C(C)c2nc(=O)[nH][nH]2)C1c1ccc(F)cc1)c1cc(C(F)(F)F)cc(C(F)(F)F)c1 (centres undefined) | active
9 | C[C@H](CO)N1C[C@H](C)[C@H](CN(C)C(=O)Nc2cccc(Cl)c2Cl)OCc2ccccc2-c2ccccc2C1=O | inactive
10 | C[C@H](CO)N1C[C@H](C)[C@@H](CN(C)Cc2ccc(Oc3ccccc3)cc2)Oc2c(NC(=O)C3CC3)cccc2C1=O | inactive
11 | CCOC(=O)[C@H]1C/C=C/C[C@H](C(=O)OCC)C(=O)O[C@H]2[C@@H](OC)O[C@H](CO)[C@@H](OC(=O)Nc3ccc(OC)cc3)[C@@H]2OC1=O | inactive
12 | C[C@@H]1CCCCO[C@@H](CN(C)CC2CCCCC2)[C@H](C)CN([C@H](C)CO)C(=O)c2cc(NC(=O)Nc3ccc(F)cc3)ccc2O1 | active
13 | Cl.OC(c1cc(C(F)(F)F)nc2c(C(F)(F)F)cccc12)C1CCCCN1 (centres undefined) | active
14 | CNC[C@H]1OCCCC[C@@H](C)Oc2ccc(NC(=O)Nc3ccc(C(F)(F)F)cc3)cc2C(=O)N([C@H](C)CO)C[C@H]1C | inactive
15 | C[C@H](CO)N1C[C@H](C)[C@H](CN(C)C(=O)NC2CCCCC2)Oc2c(NC(=O)C3CCOCC3)cccc2C1=O | inactive
16 | C[C@@H]1CCCCO[C@H](CN(C)C(=O)Nc2ccccc2)[C@@H](C)CN([C@H](C)CO)C(=O)c2cc(NC(=O)Nc3cccc4ccccc34)ccc2O1 | inactive
17 | C[C@@H]1CN([C@H](C)CO)C(=O)Cc2cc(NC(=O)Nc3ccccc3)ccc2O[C@@H]1CN(C)Cc1ccc(-c2ccccc2)cc1 | active
18 | C[C@@H](NC(=O)[C@@H]1CCCC[C@H]1C(=O)O)c1ccccc1.C[C@@H](NC(=O)[C@H]1CCCC[C@H]1C(=O)O)c1ccccc1 | inactive
19 | C[C@@H]1CN([C@H](C)CO)C(=O)c2cc(NS(=O)(=O)c3ccc(Cl)cc3)ccc2O[C@@H](C)CCCCO[C@H]1CN(C)C(=O)Nc1ccc(F)cc1 | active
20 | C[C@@H]1CN([C@H](C)CO)C(=O)c2cc(NS(=O)(=O)c3cccs3)ccc2O[C@@H](C)CCCCO[C@H]1CN(C)Cc1ccc2c(c1)OCO2 | inactive

Row | SMILES | cytotoxicity call
21 | C[C@@H]1CN([C@@H](C)CO)C(=O)c2cc(NC(=O)c3ccncc3)ccc2O[C@@H](C)CCCCO[C@H]1CN(C)S(C)(=O)=O | inactive
22 | C[C@@H]1CN([C@@H](C)CO)C(=O)Cc2cc(NC(=O)Nc3ccc(C(F)(F)F)cc3)ccc2O[C@@H]1CN(C)Cc1ccccc1 | active
23 | Cc1noc(C)c1S(=O)(=O)Nc1ccc2c(c1)CC(=O)N([C@H](C)CO)C[C@H](C)[C@@H](CN(C)Cc1ccccc1)O2 | inactive
24 | COc1ccc(S(=O)(=O)N(C)C[C@@H]2Oc3ncc(C#CCN(C)C)cc3C(=O)N([C@H](C)CO)C[C@@H]2C)cc1 | inactive
25 | C[C@H]1CN([C@@H](C)CO)C(=O)Cc2cc(NC(=O)Cn3cnnn3)ccc2O[C@H]1CN(C)Cc1ccc(C(=O)Nc2ccccc2N)cc1 | inactive
26 | C[C@@H]1CN([C@H](C)CO)C(=O)c2cc(NS(=O)(=O)c3cccs3)ccc2O[C@@H]1CN(C)Cc1ccc(-c2ccccc2)cc1 | active
27 | C[C@H](CO)N1C[C@H](C)[C@H](CN(C)CC2CCCCC2)Oc2ccc(NC(=O)Nc3ccc(C(F)(F)F)cc3)cc2C1=O | active
28 | CN(C)c1nc2c([nH]1)c(=O)[nH]c(=O)n2C | inactive
29 | Cc1noc(C)c1NC(=O)N(C)C[C@H]1Oc2ncc(C#CCC(C)C)cc2C(=O)N([C@@H](C)CO)C[C@H]1C | inactive
30 | CCS(=O)(=O)NCC[C@H]1CC[C@H](NC(=O)C2CCOCC2)[C@H](CO)O1 | inactive
31 | CC(C)(C)c1c(C(C)(C)C)c1=O | inactive
32 | C[C@@H]1CN([C@H](C)CO)C(=O)c2cc(NC(=O)CCC(F)(F)F)ccc2O[C@H]1CN(C)S(=O)(=O)c1cn(C)cn1 | inactive
33 | Nc1nc(=O)c2[nH]c(=O)c(=O)[nH]c2[nH]1 | inactive
34 | COc1ccc(S(=O)(=O)N(C)C[C@@H]2OCCCC[C@H](C)Oc3ccc(NC(=O)NC4CCCCC4)cc3C(=O)N([C@@H](C)CO)C[C@H]2C)cc1 | inactive
35 | C[C@H](CO)N1C[C@H](C)[C@H](CN(C)C(=O)Nc2cccc3ccccc23)Oc2ccc(NC(=O)CCC(F)(F)F)cc2C1=O | inactive
36 | Cc1noc(C)c1NC(=O)N(C)C[C@@H]1Oc2c(NS(=O)(=O)c3cn(C)cn3)cccc2C(=O)N([C@H](C)CO)C[C@H]1C | inactive
37 | C[C@@H]1CCCCO[C@@H](CN(C)CC2CC2)[C@@H](C)CN([C@H](C)CO)C(=O)c2cc(NC(=O)Nc3ccc4c(c3)OCO4)ccc2O1 | inactive
38 | CO[C@H]1CN(C)C(=O)c2ccc(NC(=O)Nc3cccc(Cl)c3)cc2OC[C@H](C)N(C(=O)Nc2c(C)noc2C)C[C@H]1C | inactive
39 | Cc1ccc(S(=O)(=O)N(C)C[C@H]2OCCCC[C@H](C)Oc3ccc(NS(=O)(=O)c4ccc(F)cc4)cc3C(=O)N([C@@H](C)CO)C[C@H]2C)cc1 | inactive
40 | C[C@@H]1CCCCO[C@@H](CN(C)Cc2ccccc2)[C@H](C)CN([C@@H](C)CO)C(=O)c2cc(NS(=O)(=O)c3ccc(Cl)cc3)ccc2O1 | inactive

Row | SMILES | cytotoxicity call
41 | O=C1O[C@@H](c2ccccc2)[C@@H](c2ccccc2)N2[C@@H](c3ccc(OCCO)cc3)[C@]3(C(=O)Nc4ccc(C#CC5(O)CCCCCC5)cc43)[C@@H](C(=O)NC[C@H](O)c3ccccc3)[C@H]12 | inactive
42 | CN1C(=O)c2cc(NC(=O)c3cscn3)ccc2OC[C@@H]2O[C@H](CC(=O)N3CCOCC3)CC[C@H]21 | inactive
43 | Oc1ccc(Cl)c2c1CCC2 | inactive
44 | NC(=O)CCN1CCn2c1nc1ccccc12 | inactive
45 | C[C@@H]1CCCCO[C@@H](CN(C)C(=O)C2CCCCC2)[C@@H](C)CN([C@@H](C)CO)C(=O)c2cc(NS(=O)(=O)c3ccc(Cl)cc3)ccc2O1 | inactive
46 | Nc1nc2nc[nH]c2c(=O)[nH]1 | inactive
47 | NC(=O)c1cc(Cl)ccn1 | inactive
48 | C[C@@H]1CN([C@@H](C)CO)C(=O)c2cccc(NC(=O)Nc3ccccc3)c2O[C@@H]1CN(C)Cc1ccc(Cl)c(Cl)c1 | inactive
49 | CCCCN(CCCC)CC(O)c1cc(Cl)cc2c1-c1ccc(Cl)cc1C2=Cc1ccc(Cl)cc1 (centres undefined) | active
50 | Cc1ccc(S(=O)(=O)N2C[C@H](O)COC[C@@H]3O[C@H](CC(=O)NCc4ccc5c(c4)OCO5)CC[C@H]32)cc1 | active
51 | C[C@@H]1CCCCO[C@@H](CN(C)C(=O)NC2CCCCC2)[C@@H](C)CN([C@H](C)CO)C(=O)c2cc(NC(=O)Cc3ccccc3)ccc2O1 | inactive
52 | COc1ccc(S(=O)(=O)N(C)C[C@@H]2Oc3ccc(NS(=O)(=O)c4ccc(F)cc4)cc3CC(=O)N([C@@H](C)CO)C[C@@H]2C)cc1 | inactive
53 | COc1cccc(NC(=O)N(C)C[C@H]2Oc3ncc(C#Cc4cccnc4)cc3C(=O)N([C@H](C)CO)C[C@H]2C)c1 | inactive
54 | C[C@H](CO)N1C[C@H](C)[C@@H](CN(C)Cc2ccc(Oc3ccccc3)cc2)Oc2cc(Br)ccc2S1(=O)=O | inactive
55 | Cc1ccc(S(=O)(=O)Nc2ccc3c(c2)C(=O)N([C@@H](C)CO)C[C@H](C)[C@@H](CN(C)C(=O)Nc2ccc(F)cc2)OCCCC[C@@H](C)O3)cc1 | inactive
56 | Cc1noc(C)c1NC(=O)Nc1ccc2c(c1)C(=O)N([C@@H](C)CO)C[C@H](C)[C@H](CN(C)C(=O)Nc1ccc3c(c1)OCO3)OCCCC[C@H](C)O2 | inactive
57 | COc1ccc(CN2C[C@H](C)[C@H](OC)CN(C)C(=O)c3cc(NC(=O)c4nc5ccccc5s4)ccc3OC[C@@H]2C)cc1 | inactive
58 | C[C@H]1CN([C@@H](C)CO)C(=O)c2cc(C#CCc3ccccc3)cnc2O[C@H]1CN(C)C(=O)C1CCOCC1 | inactive
59 | COC(=O)[C@@H](NC(=O)Cn1cc(CCC(=O)NO)nn1)c1ccccc1 | inactive
